Drawing on PubChem BioAssay (NCI), this text covers growth for 14 molecules.

Among the test systems are HCT-15 colon; HT29 colon; SNB-75 CNS; SNB-19 CNS; U251 CNS; PC-3 prostate; SK-MEL-5 melanoma; UACC-62 melanoma; LOX IMVI melanoma; SK-MEL-28 melanoma.
Common to all, as to assay: NCI-60 one-dose screen, 48 h (100 = growth as untreated, 0 = no growth, -100 = all killed)
Common to all, as to details: 10 µM unless noted

The panel holds about 83,000 compounds, 20% with a hit somewhere; the sample as a whole holds those more often.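 Assay: single dose, 48 h. Readout: percent growth (0 = no net growth; negative = cell death). Active: <10.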 A number with no mark means an inactive call. Activity calls are given as the source filed them.

Consider `CCN(c1ccc(C(=O)N2CCN(c3ccccc3)CC2)cc1)S(C)(=O)=O`, for which the growth in the assay on HCT-15 colon is 104%; in the assay on HT29 colon it was 97.7%; with SNB-75 CNS it was 64.1%; in the assay with SNB-19 CNS it was 100%; in the assay on U251 CNS, 105%; in the assay on PC-3 prostate it was 101%. Also, the growth was 99.6% with SK-MEL-5 melanoma, 105% in the assay on UACC-62 melanoma, 100% in the assay with LOX IMVI melanoma and 108% with SK-MEL-28 melanoma.

Regarding `Fc1ccccc1Nc1ccc2nnc(-c3ccncc3)n2n1`, the growth was 95.6% in the assay on HCT-15 colon; 103% in the assay with HT29 colon; 101% with SNB-75 CNS; 100% in the assay on SNB-19 CNS; 101% with U251 CNS; 101% in the assay with PC-3 prostate. Moreover, the growth in the assay on SK-MEL-5 melanoma is 103%; in the assay with UACC-62 melanoma it was 107%; with LOX IMVI melanoma, 95.6%; in the assay with SK-MEL-28 melanoma, 112%.

With `Cc1cccc2c(=O)c3c(sc12)c(NCCCN)nc1ccccc13`, the growth is -69.2% (active) in the assay on HCT-15 colon; -52.8% (active) in the assay with HT29 colon; 19.7% in the assay on SNB-75 CNS; 51.3% in the assay with SNB-19 CNS; 1.33% (active) with U251 CNS; 34.8% in the assay with PC-3 prostate. For the same molecule, the growth was 47.3% in the assay on SK-MEL-5 melanoma, 14.2% in the assay on UACC-62 melanoma, -93.7% (active) with LOX IMVI melanoma and 8.94% (active) with SK-MEL-28 melanoma.

`Cc1oc2c(c1C(=O)N1CC[C@@H](N)C1)C(=O)c1c(c(O)c3ccccc3c1O)C2=O`: the growth with HCT-15 colon was 20.7%; with HT29 colon, 11.3%; in the assay on SNB-75 CNS it was 31.8%; in the assay on SNB-19 CNS it was 40%; with U251 CNS it was 23.8%; in the assay on PC-3 prostate it was 10.9%. In addition, the growth with SK-MEL-5 melanoma was 42.7%; with UACC-62 melanoma it was 55.2%; in the assay on LOX IMVI melanoma, 24.9%; with SK-MEL-28 melanoma, 62.9%.

`O=C1/C(=C/c2ccc(Cl)cc2)N=C(c2ccccc2)N1CCc1cccs1`: the growth is 10.2% with HCT-15 colon; 0.797% (active) in the assay on HT29 colon; 31.1% with SNB-75 CNS; 64.5% in the assay on SNB-19 CNS; 44.5% with U251 CNS; 59% in the assay with PC-3 prostate. Besides, the growth in the assay on SK-MEL-5 melanoma is 84.7%; in the assay on UACC-62 melanoma, 55.7%; in the assay on LOX IMVI melanoma, 30.1%; with SK-MEL-28 melanoma, 77.4%.

Consider `CCCCCCCC/C=C\CCCCCCCCOc1cccc(CC(=O)NCC[N+]2(C)CCOCC2)c1`, for which the growth is 96.7% in the assay with HCT-15 colon; 53.5% in the assay with HT29 colon; 49.9% in the assay with SNB-75 CNS; 72.3% in the assay with SNB-19 CNS; 51% with U251 CNS; 33.3% in the assay on PC-3 prostate. Also, the growth in the assay on SK-MEL-5 melanoma was 99.8%; with UACC-62 melanoma it was 80.2%; in the assay on LOX IMVI melanoma it was 91.3%; with SK-MEL-28 melanoma, 102%.

`Oc1ccc(Cl)cc1CNc1nc2ccccc2[nH]1`: the growth in the assay on HCT-15 colon was 15.9%; in the assay with HT29 colon it was -46% (active); with SNB-75 CNS, 70.5%; in the assay with SNB-19 CNS, 111%; with U251 CNS, 55%; in the assay with PC-3 prostate it was -5.5% (active). Moreover, the growth is 49% with SK-MEL-5 melanoma, -68.1% (active) in the assay with UACC-62 melanoma, -78.1% (active) with LOX IMVI melanoma and -82.6% (active) in the assay on SK-MEL-28 melanoma.

Take `Cl.Fc1c[c-]c(-c2ccccn2)c(F)c1.[Pt].c1ccc([PH+](CC[PH+](c2ccccc2)c2ccccc2)c2ccccc2)cc1`: the growth is -76.2% (active) in the assay on HCT-15 colon; -73.5% (active) in the assay with HT29 colon; -94.2% (active) in the assay on SNB-75 CNS; -76.4% (active) in the assay on SNB-19 CNS; -62.2% (active) with U251 CNS; -70.1% (active) in the assay on PC-3 prostate. In addition, the growth in the assay with SK-MEL-5 melanoma was -99.3% (active); in the assay on UACC-62 melanoma, -81% (active); with LOX IMVI melanoma, -82.4% (active); with SK-MEL-28 melanoma, -94.1% (active).

With `COc1ccc(/C=N\N2CCOCC2)cc1OC1CCCC1`, the growth is 104% with HCT-15 colon; 106% with HT29 colon; 86.8% with SNB-75 CNS; 95.8% in the assay on SNB-19 CNS; 101% in the assay on U251 CNS; 101% in the assay on PC-3 prostate. In addition, the growth was 99.3% in the assay with SK-MEL-5 melanoma, 92.7% in the assay with UACC-62 melanoma, 101% in the assay on LOX IMVI melanoma and 116% with SK-MEL-28 melanoma.

As for `O=C(CC(O)c1ccccc1)Nc1ccccn1` (stereo not given), the growth with HCT-15 colon was 101%; in the assay on HT29 colon it was 103%; in the assay on SNB-75 CNS, 85.9%; with SNB-19 CNS, 92.1%; with U251 CNS, 102%; in the assay on PC-3 prostate, 93.2%. Besides, the growth with SK-MEL-5 melanoma is 116%; in the assay on UACC-62 melanoma, 98.3%; in the assay on LOX IMVI melanoma it was 98.4%; in the assay with SK-MEL-28 melanoma, 103%.

Turning to `Cc1ccccc1-c1cc(-c2ccc(Br)s2)[nH]c(=O)c1C#N`, the growth with HCT-15 colon is 98.7%; in the assay on HT29 colon it was 112%; in the assay with SNB-75 CNS, 92.3%; with SNB-19 CNS, 103%; in the assay on U251 CNS, 106%; with PC-3 prostate, 98.9%. The growth was 93.1% with SK-MEL-5 melanoma, 92.3% with UACC-62 melanoma, 94.2% with LOX IMVI melanoma and 108% in the assay with SK-MEL-28 melanoma.

Consider `COc1ccc2c(c1)c(=O)oc1c(C)c(OCC(C)=O)ccc12`, for which the growth with HCT-15 colon is 86.7%; with HT29 colon, 103%; in the assay on SNB-75 CNS it was 108%; with SNB-19 CNS, 101%; in the assay on U251 CNS, 90%; with PC-3 prostate, 83.3%. Besides, the growth in the assay with SK-MEL-5 melanoma is 103%; in the assay with UACC-62 melanoma, 64.3%; with LOX IMVI melanoma, 94.7%; with SK-MEL-28 melanoma it was 106%.

`Cc1ccccc1-n1nnc(C(=O)Nc2nc(-c3ccccc3)c(-c3ccccc3)s2)c1C`: the growth with HCT-15 colon is 67.3% [50 µM]; in the assay on HT29 colon, 78.7% [50 µM]; with SNB-75 CNS it was 5.92% [50 µM] (active); in the assay on SNB-19 CNS it was 49.5% [50 µM]; with U251 CNS, 76.6% [50 µM]; in the assay with PC-3 prostate it was 63.2% [50 µM]. Also, the growth with SK-MEL-5 melanoma is 80.5% [50 µM]; in the assay with UACC-62 melanoma, 69.9% [50 µM]; with LOX IMVI melanoma, 80.7% [50 µM]; in the assay with SK-MEL-28 melanoma, 87.2% [50 µM].

Regarding `COC(=O)c1c2c(c(C)[n+]([O-])c1C)C(=O)C=C(NCc1ccc(F)cc1)C2=O`, the growth in the assay with HCT-15 colon was -60.5% (active); in the assay on HT29 colon, 2.67% (active); in the assay on SNB-75 CNS it was -92% (active); with SNB-19 CNS, -66.5% (active); with U251 CNS, -23.1% (active); in the assay on PC-3 prostate it was 2.62% (active). Besides, the growth with SK-MEL-5 melanoma is -96.8% (active); in the assay with UACC-62 melanoma, -81.7% (active); in the assay on LOX IMVI melanoma, -47.1% (active); with SK-MEL-28 melanoma, 6.43% (active).
